# From the supplement of paper PMC6411743
# ± gives the standard deviation of the averaged measurements. About 6,500 targets were measured; listed, in parts, are those with the largest changes and a random draw of the rest.
# Compound: Nc1ncnc2c1ncn2[C@@H]1O[C@H](COP(=O)(O)OP(=O)(O)OP(=O)(O)O)[C@@H](O)[C@H]1O [adenosine triphosphate]
# Test: NP40-soluble protein abundance relative to vehicle (solubility fold change) (ratio); higher = more soluble protein in presence of ATP
# In short: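 In three independent experiments, Jurkat crude lysate made by Dounce homogenisation was treated for 10 min at room temperature and then 3 min at 37 °C with eight concentrations ranging from 0.1 to 10 mM. It was then solubilised with 0.8% NP40 plus benzonase for 60 min at 4 °C and ultracentrifuged. The supernatant was TMT-labelled for LC-MS/MS, and each value is the fold change against the detergent-processed vehicle for the same replicate, using vsn-normalised intensities.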
# Sequence of UniProt Q10567 (Q10567 whole entry): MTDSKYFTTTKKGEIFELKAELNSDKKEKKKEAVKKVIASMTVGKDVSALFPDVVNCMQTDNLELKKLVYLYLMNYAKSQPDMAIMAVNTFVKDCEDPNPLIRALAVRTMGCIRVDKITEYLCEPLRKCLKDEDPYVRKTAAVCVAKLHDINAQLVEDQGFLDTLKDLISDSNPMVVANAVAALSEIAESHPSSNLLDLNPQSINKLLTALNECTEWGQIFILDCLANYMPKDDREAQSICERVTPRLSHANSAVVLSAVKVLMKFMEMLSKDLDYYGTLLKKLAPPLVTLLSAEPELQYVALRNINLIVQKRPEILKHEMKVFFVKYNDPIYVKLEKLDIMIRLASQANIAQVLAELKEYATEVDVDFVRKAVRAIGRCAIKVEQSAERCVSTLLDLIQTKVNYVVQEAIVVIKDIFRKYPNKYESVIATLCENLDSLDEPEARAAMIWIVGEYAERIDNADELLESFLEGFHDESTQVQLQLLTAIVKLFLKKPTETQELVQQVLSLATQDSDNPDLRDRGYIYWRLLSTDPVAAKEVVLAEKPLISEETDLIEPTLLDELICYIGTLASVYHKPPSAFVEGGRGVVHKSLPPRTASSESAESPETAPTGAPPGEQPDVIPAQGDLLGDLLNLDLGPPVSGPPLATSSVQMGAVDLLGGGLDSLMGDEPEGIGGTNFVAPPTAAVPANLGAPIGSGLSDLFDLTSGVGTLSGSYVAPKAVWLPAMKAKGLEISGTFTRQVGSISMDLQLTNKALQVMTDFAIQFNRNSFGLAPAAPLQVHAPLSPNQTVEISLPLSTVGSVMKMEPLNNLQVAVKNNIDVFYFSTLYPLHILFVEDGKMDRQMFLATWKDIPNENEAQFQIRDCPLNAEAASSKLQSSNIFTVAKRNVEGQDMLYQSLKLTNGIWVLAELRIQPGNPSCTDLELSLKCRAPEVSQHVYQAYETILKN
# Sequence of UniProt Q8IY18 (Q8IY18 whole entry): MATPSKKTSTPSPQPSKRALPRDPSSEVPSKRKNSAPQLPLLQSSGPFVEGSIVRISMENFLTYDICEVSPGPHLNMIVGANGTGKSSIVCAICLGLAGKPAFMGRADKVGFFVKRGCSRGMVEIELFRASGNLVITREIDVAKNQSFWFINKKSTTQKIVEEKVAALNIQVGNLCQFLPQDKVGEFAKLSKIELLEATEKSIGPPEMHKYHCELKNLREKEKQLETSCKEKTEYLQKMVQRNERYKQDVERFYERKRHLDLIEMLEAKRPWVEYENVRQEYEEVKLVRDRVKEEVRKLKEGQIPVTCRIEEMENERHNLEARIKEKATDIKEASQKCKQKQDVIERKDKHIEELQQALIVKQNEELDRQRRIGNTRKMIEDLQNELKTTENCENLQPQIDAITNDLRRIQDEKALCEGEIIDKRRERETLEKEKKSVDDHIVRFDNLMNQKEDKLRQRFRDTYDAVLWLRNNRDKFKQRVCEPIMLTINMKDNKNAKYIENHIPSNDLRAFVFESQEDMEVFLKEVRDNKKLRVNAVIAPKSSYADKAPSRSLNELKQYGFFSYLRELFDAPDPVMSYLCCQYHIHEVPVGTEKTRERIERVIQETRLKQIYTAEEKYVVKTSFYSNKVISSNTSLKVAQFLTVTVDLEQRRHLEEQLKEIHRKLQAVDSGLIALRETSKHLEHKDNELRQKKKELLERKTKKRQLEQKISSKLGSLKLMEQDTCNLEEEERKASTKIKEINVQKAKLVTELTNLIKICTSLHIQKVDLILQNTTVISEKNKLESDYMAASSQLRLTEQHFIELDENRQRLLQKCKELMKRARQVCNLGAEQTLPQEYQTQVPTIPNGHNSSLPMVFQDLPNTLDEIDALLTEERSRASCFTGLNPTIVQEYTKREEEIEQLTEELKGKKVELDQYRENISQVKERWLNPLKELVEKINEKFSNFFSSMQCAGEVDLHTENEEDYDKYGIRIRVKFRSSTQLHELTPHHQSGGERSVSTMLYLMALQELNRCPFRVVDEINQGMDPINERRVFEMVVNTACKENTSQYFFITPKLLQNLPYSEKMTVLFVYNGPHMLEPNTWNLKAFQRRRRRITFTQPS
# Sequence of UniProt Q8N766 (Q8N766 whole entry): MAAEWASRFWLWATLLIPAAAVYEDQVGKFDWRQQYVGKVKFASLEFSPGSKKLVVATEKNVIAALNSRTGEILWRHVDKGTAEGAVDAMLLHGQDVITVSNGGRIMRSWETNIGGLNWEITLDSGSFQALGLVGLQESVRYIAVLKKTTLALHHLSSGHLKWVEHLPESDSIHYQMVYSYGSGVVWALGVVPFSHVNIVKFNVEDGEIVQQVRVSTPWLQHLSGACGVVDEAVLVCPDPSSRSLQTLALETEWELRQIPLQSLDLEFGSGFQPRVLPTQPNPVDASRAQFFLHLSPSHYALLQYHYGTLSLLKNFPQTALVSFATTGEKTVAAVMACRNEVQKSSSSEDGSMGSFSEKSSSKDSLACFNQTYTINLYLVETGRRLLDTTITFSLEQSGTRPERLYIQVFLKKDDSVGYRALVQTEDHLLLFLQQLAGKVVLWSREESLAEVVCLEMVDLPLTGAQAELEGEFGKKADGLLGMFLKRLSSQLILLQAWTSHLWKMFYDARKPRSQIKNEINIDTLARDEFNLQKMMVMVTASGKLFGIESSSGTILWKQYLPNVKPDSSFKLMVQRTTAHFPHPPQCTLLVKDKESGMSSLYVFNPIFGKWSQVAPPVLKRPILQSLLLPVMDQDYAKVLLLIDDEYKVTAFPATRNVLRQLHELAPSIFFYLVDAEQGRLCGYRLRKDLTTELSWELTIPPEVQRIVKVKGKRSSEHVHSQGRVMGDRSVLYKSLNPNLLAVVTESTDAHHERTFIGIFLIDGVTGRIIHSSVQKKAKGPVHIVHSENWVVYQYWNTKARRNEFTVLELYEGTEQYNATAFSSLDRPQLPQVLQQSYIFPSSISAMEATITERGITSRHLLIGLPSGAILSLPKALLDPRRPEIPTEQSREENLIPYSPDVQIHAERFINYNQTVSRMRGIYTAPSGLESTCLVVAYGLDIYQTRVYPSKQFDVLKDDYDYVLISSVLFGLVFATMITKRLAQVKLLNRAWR
# Sequence of UniProt Q5SQI0 (Q5SQI0 whole entry): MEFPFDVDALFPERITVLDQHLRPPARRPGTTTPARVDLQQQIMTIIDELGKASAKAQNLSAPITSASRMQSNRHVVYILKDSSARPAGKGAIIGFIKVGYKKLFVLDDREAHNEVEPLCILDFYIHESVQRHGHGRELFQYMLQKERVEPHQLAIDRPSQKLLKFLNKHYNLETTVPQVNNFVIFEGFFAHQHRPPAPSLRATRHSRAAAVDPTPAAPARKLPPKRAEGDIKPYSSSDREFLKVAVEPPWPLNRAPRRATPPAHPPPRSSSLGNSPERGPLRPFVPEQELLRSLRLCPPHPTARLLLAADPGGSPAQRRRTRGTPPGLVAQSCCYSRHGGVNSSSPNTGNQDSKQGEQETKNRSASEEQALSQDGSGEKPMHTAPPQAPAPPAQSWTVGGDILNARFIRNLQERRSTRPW
# Sequence of UniProt Q2T9J0 (Q2T9J0 whole entry): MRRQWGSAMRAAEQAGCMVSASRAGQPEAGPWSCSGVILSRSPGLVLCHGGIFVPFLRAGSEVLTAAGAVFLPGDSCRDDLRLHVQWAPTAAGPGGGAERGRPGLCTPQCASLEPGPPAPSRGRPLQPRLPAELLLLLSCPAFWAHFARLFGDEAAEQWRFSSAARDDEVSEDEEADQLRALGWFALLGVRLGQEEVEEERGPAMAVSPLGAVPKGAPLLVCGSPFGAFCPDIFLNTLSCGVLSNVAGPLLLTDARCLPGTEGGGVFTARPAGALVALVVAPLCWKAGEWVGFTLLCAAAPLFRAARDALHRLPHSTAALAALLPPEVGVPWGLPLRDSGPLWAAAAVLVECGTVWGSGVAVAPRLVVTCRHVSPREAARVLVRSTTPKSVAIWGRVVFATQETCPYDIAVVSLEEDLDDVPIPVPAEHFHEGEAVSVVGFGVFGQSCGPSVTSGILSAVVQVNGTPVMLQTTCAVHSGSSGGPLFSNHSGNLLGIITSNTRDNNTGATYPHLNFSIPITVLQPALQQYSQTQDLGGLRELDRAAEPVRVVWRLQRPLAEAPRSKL
# Sequence of UniProt Q7Z7K6 (Q7Z7K6 whole entry): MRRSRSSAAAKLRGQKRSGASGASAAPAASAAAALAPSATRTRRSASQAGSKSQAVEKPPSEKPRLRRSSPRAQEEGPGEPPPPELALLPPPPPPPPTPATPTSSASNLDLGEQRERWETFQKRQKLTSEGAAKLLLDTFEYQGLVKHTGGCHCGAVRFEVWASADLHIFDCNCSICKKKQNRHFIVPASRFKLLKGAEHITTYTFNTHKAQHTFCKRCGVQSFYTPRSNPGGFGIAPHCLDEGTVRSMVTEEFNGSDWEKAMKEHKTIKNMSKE
# Sequence of UniProt Q6DKK2 (Q6DKK2 whole entry): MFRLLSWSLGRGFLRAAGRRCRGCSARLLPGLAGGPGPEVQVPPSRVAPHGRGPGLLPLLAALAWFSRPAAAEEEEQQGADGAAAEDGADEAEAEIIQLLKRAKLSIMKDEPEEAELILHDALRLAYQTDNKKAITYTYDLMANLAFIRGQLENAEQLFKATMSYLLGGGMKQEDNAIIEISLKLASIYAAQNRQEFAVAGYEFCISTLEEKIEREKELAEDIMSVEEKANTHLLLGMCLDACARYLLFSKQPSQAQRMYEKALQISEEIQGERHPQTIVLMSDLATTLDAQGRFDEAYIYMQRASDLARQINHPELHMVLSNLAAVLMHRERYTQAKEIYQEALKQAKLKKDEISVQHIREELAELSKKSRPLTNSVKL
# Sequence of UniProt Q13158 (Q13158 whole entry): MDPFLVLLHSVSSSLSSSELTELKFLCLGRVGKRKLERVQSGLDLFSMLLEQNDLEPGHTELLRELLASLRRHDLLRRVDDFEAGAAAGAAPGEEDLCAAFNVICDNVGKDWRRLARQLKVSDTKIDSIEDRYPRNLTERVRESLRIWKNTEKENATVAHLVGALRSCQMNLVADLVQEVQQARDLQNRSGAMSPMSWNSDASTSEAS
Target,NP40-soluble protein abundance (concentration: 1mM),NP40-soluble protein abundance (concentration: 2mM),NP40-soluble protein abundance (concentration: 4mM),NP40-soluble protein abundance (concentration: 6mM),NP40-soluble protein abundance (concentration: 8mM),NP40-soluble protein abundance (concentration: 10mM)
UniProt Q86X95,0.964 ± 0.013,0.935 ± 0.061,0.9643 ± 0.008,0.949 ± 0.026,0.935 ± 0.0096,0.913 ± 0.02
UniProt Q7Z7K6|Q7Z7K6-3,1.08 ± 0.058,1.14 ± 0.19,1.33 ± 0.14,1.47 ± 0.24,1.56 ± 0.23,2.03 ± 0.28
UniProt Q6IN85,1.03 ± 0.066,0.979 ± 0.042,0.946 ± 0.041,0.991 ± 0.048,0.956 ± 0.047,0.935 ± 0.08
UniProt Q13795|Q13795-3,0.95 ± 0.024,0.961 ± 0.015,0.932 ± 0.025,0.962 ± 0.046,0.9416 ± 0.0073,0.945 ± 0.039
CUL4A (UniProt Q13619),0.99 ± 0.13,0.955 ± 0.08,0.918 ± 0.08,0.89 ± 0.098,0.963 ± 0.047,0.94 ± 0.047
UniProt Q8IUD2|X6RLX0,0.979 ± 0.037,0.985 ± 0.025,0.997 ± 0.025,1.01 ± 0.014,0.988 ± 0.027,0.997 ± 0.025
AUH (UniProt Q13825),0.96 ± 0.062,0.979 ± 0.049,0.967 ± 0.035,0.93 ± 0.082,0.96 ± 0.055,0.973 ± 0.036
NDUFAF2 (UniProt Q8N183),0.927 ± 0.11,0.916 ± 0.046,0.934 ± 0.093,0.906 ± 0.046,0.959 ± 0.062,0.848 ± 0.12
TTC19 (UniProt Q6DKK2),0.971 ± 0.078,0.922 ± 0.037,0.973 ± 0.043,0.923 ± 0.04,0.985 ± 0.038,0.865 ± 0.094
UniProt Q8N3X1|Q8N3X1-2,1.01 ± 0.026,1.11 ± 0.013,1.29 ± 0.042,1.57 ± 0.027,1.72 ± 0.08,1.9 ± 0.082
ZCCHC7 (UniProt Q8N3Z6),1.02 ± 0.19,1.2 ± 0.026,1.34 ± 0.021,1.48 ± 0.018,1.51 ± 0.15,1.79 ± 0.044
UniProt Q5T200|Q5T200-2,1.04 ± 0.057,1.1 ± 0.056,1.15 ± 0.077,1.22 ± 0.094,1.21 ± 0.086,1.29 ± 0.093
UniProt Q7Z5K2|Q7Z5K2-3,1.02 ± 0.011,0.995 ± 0.018,0.993 ± 0.011,1.01 ± 0.026,1.014 ± 0.0065,0.987 ± 0.029
RABEP1 (UniProt Q15276),0.942 ± 0.049,0.944 ± 0.032,0.928 ± 0.021,0.995 ± 0.054,0.895 ± 0.016,0.9135 ± 0.0042
PIGO (UniProt Q8TEQ8),0.991 ± 0.035,1 ± 0.062,0.996 ± 0.02,0.979 ± 0.073,0.983 ± 0.051,1.01 ± 0.039
C6ORF134 (UniProt Q5SQI0),0.975 ± 0.073,0.98 ± 0.089,0.981 ± 0.064,0.999 ± 0.09,0.983 ± 0.029,0.998 ± 0.04
ZC3H12A (UniProt Q5D1E8),0.982 ± 0.088,1.05 ± 0.089,0.988 ± 0.11,1.02 ± 0.085,1.02 ± 0.084,0.943 ± 0.11
TBL3 (UniProt Q12788),1.15 ± 0.06,1.3 ± 0.04,1.58 ± 0.036,1.59 ± 0.11,1.89 ± 0.1,2.01 ± 0.089
UniProt Q8NB78,1.11 ± 0.064,1.09 ± 0.025,1.11 ± 0.08,0.998 ± 0.08,1.11 ± 0.035,1.09 ± 0.025
TRIM14 (UniProt Q14142),1.08 ± 0.044,1.05 ± 0.037,1.13 ± 0.088,1.1 ± 0.083,1.17 ± 0.067,1.27 ± 0.2
UniProt Q86UT6|Q86UT6-2,1.03 ± 0.027,1.081 ± 0.0018,0.99 ± 0.06,1.01 ± 0.18,1.02 ± 0.14,1.03 ± 0.12
UniProt Q5JUR7,1 ± 0.077,1.07 ± 0.12,1.04 ± 0.029,1.02 ± 0.13,1.05 ± 0.087,1.06 ± 0.062
UniProt Q86W42|Q86W42-2,1.59 ± 0.18,1.69 ± 0.05,2 ± 0.087,2.16 ± 0.071,2.47 ± 0.094,2.55 ± 0.19
UniProt Q13045|Q13045-2,1.01 ± 0.039,0.985 ± 0.042,0.974 ± 0.03,0.949 ± 0.058,0.976 ± 0.026,0.968 ± 0.051
UniProt Q15036|Q15036-2,0.88 ± 0.17,0.835 ± 0.14,0.853 ± 0.15,0.808 ± 0.18,0.808 ± 0.12,0.849 ± 0.16
SMC5 (UniProt Q8IY18),1.02 ± 0.026,1.02 ± 0.013,1.02 ± 0.02,1.04 ± 0.02,1.04 ± 0.016,1.04 ± 0.017

Target,NP40-soluble protein abundance (concentration: 1mM),NP40-soluble protein abundance (concentration: 2mM),NP40-soluble protein abundance (concentration: 4mM),NP40-soluble protein abundance (concentration: 6mM),NP40-soluble protein abundance (concentration: 8mM),NP40-soluble protein abundance (concentration: 10mM)
UniProt Q5T280,1.03 ± 0.085,1.08 ± 0.077,1.23 ± 0.12,1.47 ± 0.17,1.52 ± 0.21,1.83 ± 0.22
UniProt Q86X83|Q86X83-2,1.01 ± 0.038,0.975 ± 0.011,0.963 ± 0.024,0.927 ± 0.022,0.956 ± 0.048,0.971 ± 0.021
UniProt Q08170,1.58 ± 0.12,1.68 ± 0.08,1.66 ± 0.095,1.81 ± 0.058,1.68 ± 0.052,1.64 ± 0.073
UniProt Q13111|K7EPA1,0.987 ± 0.059,0.988 ± 0.028,0.97 ± 0.035,1.03 ± 0.031,0.977 ± 0.036,1.01 ± 0.036
YRDC (UniProt Q86U90),0.928 ± 0.045,0.959 ± 0.05,0.93 ± 0.028,0.885 ± 0.043,0.896 ± 0.01,0.932 ± 0.017
UniProt Q70Z53,0.931 ± 0.015,0.927 ± 0.028,0.919 ± 0.011,0.922 ± 0.066,0.933 ± 0.058,0.936 ± 0.013
MDC1 (UniProt Q14676),1.45 ± 0.11,1.57 ± 0.11,1.74 ± 0.13,1.89 ± 0.18,1.88 ± 0.13,1.99 ± 0.15
UniProt Q8TEB1|Q8TEB1-2,0.948 ± 0.093,0.977 ± 0.06,0.961 ± 0.079,0.956 ± 0.054,0.942 ± 0.066,0.918 ± 0.078
UniProt Q8NEJ9|Q8NEJ9-2,1.11 ± 0.12,1.13 ± 0.16,1.24 ± 0.064,1.29 ± 0.14,1.32 ± 0.058,1.34 ± 0.19
PPIG (UniProt Q13427),1.61 ± 0.22,1.69 ± 0.27,1.78 ± 0.32,1.99 ± 0.49,1.85 ± 0.43,1.95 ± 0.46
UniProt Q8N766|Q8N766-3,0.974 ± 0.082,0.977 ± 0.065,0.982 ± 0.056,0.878 ± 0.1,0.934 ± 0.013,0.977 ± 0.052
UniProt Q8WU79|A0A087WV97|Q8WU79-2|Q8WU79-3,0.891 ± 0.067,0.924 ± 0.024,0.869 ± 0.011,0.975 ± 0.047,0.839 ± 0.017,0.872 ± 0.032
TYSND1 (UniProt Q2T9J0),0.977 ± 0.047,0.983 ± 0.058,0.995 ± 0.042,0.947 ± 0.013,0.974 ± 0.032,0.96 ± 0.076
LYPLAL1 (UniProt Q5VWZ2),0.942 ± 0.077,0.936 ± 0.066,0.892 ± 0.048,0.879 ± 0.12,0.883 ± 0.03,0.904 ± 0.057
Q5VVD7|Q8IWE5 (UniProt Q8IWE5),0.929 ± 0.047,0.998 ± 0.048,0.932 ± 0.04,0.953 ± 0.036,0.95 ± 0.04,0.955 ± 0.03
UniProt Q7Z2T5,1.09 ± 0.05,1.16 ± 0.051,1.27 ± 0.013,1.39 ± 0.023,1.55 ± 0.018,1.69 ± 0.051
Q5QPA5|Q9NVS2|Q9NVS2-2 (UniProt Q9NVS2),1.07 ± 0.12,0.926 ± 0.14,0.879 ± 0.17,0.946 ± 0.39,0.887 ± 0.24,0.818 ± 0.2
FADD (UniProt Q13158),1.1 ± 0.14,1.05 ± 0.05,1.06 ± 0.11,1.05 ± 0.046,1.06 ± 0.13,0.969 ± 0.11
URB2 (UniProt Q14146),1.21 ± 0.1,1.36 ± 0.15,1.61 ± 0.058,1.68 ± 0.11,2.04 ± 0.16,2.19 ± 0.46
RNF20 (UniProt Q5VTR2),0.962 ± 0.05,0.961 ± 0.02,0.935 ± 0.024,0.997 ± 0.041,0.935 ± 0.019,0.933 ± 0.017
TOMM20 (UniProt Q15388),0.921 ± 0.086,0.896 ± 0.044,0.903 ± 0.11,0.886 ± 0.041,0.8947 ± 0.0073,0.803 ± 0.21
UniProt Q10567|Q10567-2|Q10567-3,0.9721 ± 0.0088,0.973 ± 0.015,0.922 ± 0.022,0.964 ± 0.013,0.951 ± 0.0014,0.934 ± 0.024
GRAMD4 (UniProt Q6IC98),1.01 ± 0.02,0.998 ± 0.02,0.994 ± 0.035,1.02 ± 0.031,1.02 ± 0.025,1.01 ± 0.02
UniProt Q8TED0|H0Y8P4|Q8TED0-3,1.18 ± 0.18,1.22 ± 0.11,1.32 ± 0.18,1.43 ± 0.28,1.5 ± 0.24,1.77 ± 0.41
UniProt Q8NG08|F5H1I4,1.05 ± 0.18,1.06 ± 0.12,1.09 ± 0.16,0.955 ± 0.13,0.984 ± 0.066,1.01 ± 0.1
